Source: PubChem BioAssay (EPA / NIEHS)
Records with an inconclusive call do not appear. Active and inactive are the calls of the source. Rule for the calls: active = hit-call score of the fitted dose curve at least 0.9, where 1 is the maximum; inconclusive = response in the unintended direction; inactive = score below 0.9. Peptide text beside a SMILES is read from it.

Test: ATG_XTT_Cytotoxicity: Cytotoxicity Assessment in the Attagene TRANS-FACTORIAL HepG2 Assay (AID 2283584)
Procedure: ATG_XTT_Cytotoxicity is a cell-based, single-readout assay that uses HepG2, a human liver cell line, with measurements taken at 24 hours after chemical dosing in a 24-well plate.ATG_XTT_Cytotoxicity is one of one assay component(s) measured or calculated from the ATG_XTT_Cytotoxicity assay. It is designed to make measurements of cell number, a form of viability reporter, as detected with […] signals by XTT cytotoxicity assay technology.Data from the assay component ATG_XTT_Cytotoxicity was analyzed into 1 assay endpoint. This assay endpoint, ATG_XTT_Cytotoxicity, was analyzed in the positive analysis fitting direction relative to DMSO as the negative control and baseline of activity. Using a type of viability reporter, loss-of-signal activity can be used to understand changes in the viability. Furthermore, this assay endpoint can be referred to as a primary readout, because the performed assay has only produced 1 assay endpoint. To generalize the intended target to other relatable targets, this assay endpoint is annotated to the cell cycle intended target family, where the subfamily is cytotoxicity.
Human liver HepG2 cells are transiently transfected with multiple reporter transcription units (MRTUs) in 6-well plates using FuGene 6 reagent (Roche; 3 ml FuGene/1 mg DNA). The MRTU constructs are regulated by a cis-regulating element (promoter). […] A major difference between the CIS and TRANS system is that in CIS activities of endogenous TFs are measured, whereas the TRANS assay evaluates changes in activities of exogenous, chimeric NR-Gal4 proteins. […] At the end of 24 hour incubation, total RNA was isolated using TriZol reagent (Invitrogen). The isolated RNA is then reverse-transcribed using oligo(dT) primer and Mo-MLV reverse transcriptase (Invitrogen) with DNAse I (Ambion) treatment for 30 min. The one-tenth of the produced cDNA was amplified by PCR using Taq DNA polymerase (Invitrogen) and two reporter sequence-specific primers. The PCR products were fluorescently labeled by primer extension with 6-arboxyfluorescein (6-FAM) 5'-labeled reporter sequence-specific primer (2 min at 95 C, 20 s at 68 C and 10 min at 72 C) and these products were digested with 5U of HpaI (New England Biolabs) for 2h at 37 C. The fragments were purified using Qiaquick PCR columns (Qiagen), analyzed on an ABI 3130xL genetic analyzer (Applied Biosystems) with peak positions identified by using a set of X-rhodamine (ROX)-labeled MapMarker1000 molecular weight standards (BioVentures). The raw capillary electrophoresis data was processed using Attagraph software (Attagene).

SMILES	outcome
[Cl][Sc]([Cl])[Cl]	inactive
CCCCCCCCC(CO)CCCCCC (stereo not given)	inactive
CCOC(=O)[C@H](O)[C@@H](O)C(=O)OCC	inactive
CC(C)CCCCCOC(=O)CS	inactive
CC(=O)OC1CCCCC1C(C)(C)C (stereo not given)	inactive
CCCC(CC)c1ccccc1 (stereo not given)	inactive
CCCCCCO	inactive
CCc1occc(=O)c1O	inactive
CC(CC(C)C)=NO	inactive
CCCCC(CC)COS(=O)(=O)O (stereo not given)	inactive
CCCCCCOc1ccc(N)cc1	inactive
CC(=O)CCC=C(C)C	inactive
CCCCCC(=O)OCC	inactive
C[Si](C)(C)N[Si](C)(C)C	inactive
CCCCC1CCC(=O)O1 (stereo not given)	inactive
CCCCOCC(C)O (stereo not given)	inactive
CC(=O)OCCc1ccccc1	inactive
CCCc1ccc(O)c(OC)c1	inactive
CCCCC(C=O)CC (stereo not given)	inactive
COc1ccc(C(=O)c2ccccc2)c(O)c1	inactive

SMILES	outcome
Nc1nc(N)nc(-c2ccccc2)n1	inactive
COC(=O)[C@H](Cc1ccccc1)NC(=O)[C@@H](N)CC(=O)O (H-Asp-Phe-OMe)	inactive
CC=CC(=O)OCC(C)C	inactive
CCCCCCCCCCCC(=O)OCC	inactive
CCCCC(CC)COC(=O)/C=C/c1ccc(OC)cc1 (stereo not given)	inactive
C=CCNCC=C	inactive
CCCCOCCOC(=O)COc1ccc(Cl)cc1Cl	inactive
CCCCC(=O)O	inactive
Cc1c(Cl)cccc1Cl	inactive
CC(=O)c1ccccc1O	inactive
CCCCCCCOC(=O)c1ccc(O)cc1	inactive
N#Cc1ccc(C2CCCc3cncn32)cc1 (stereo not given)	inactive
CCCCCCCO	inactive
CC(C)c1ccc2ncccc2c1	inactive
CCOC(=O)C1=NN(c2ccc(Cl)cc2Cl)C(C)(C(=O)OCC)C1 (stereo not given)	inactive
C=C(C)OC(C)=O	inactive
Nc1ccc(C(=O)O)cc1	inactive
CC(=O)OC/C=C(/C)CCC=C(C)C	inactive
Oc1c(Cl)cc(Cl)c(Cl)c1Cl	inactive
CCN(CC)c1cccc(C)c1	inactive
